Screening data as filed in PubChem BioAssay.
Ba/F3 V617F tox: lowers viability of Ba/F3 cells expressing EpoR and JAK2V617F. ATP luminescence. inhibition, % at 5.6 µM. actives 1.1% (n = 220,000). AID 1446;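 active = inhibition above the campaign mean plus 3 SD over all tested compounds, cut at about 24% in these data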;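 note: cytokine-independent growth of Ba/F3 cells driven by EpoR plus mutant JAK2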
BaF3 tox: counter-screen for JAK2V617F inhibitors: parental Ba/F3 viability inhibitors; AID 1486; actives 1.1% (n = 220,000); CellTiter-Glo ATP luminescence; inhibition, % at 5.6 µM;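 active = inhibition above a per-campaign cutoff, the mean inhibition of all tested compounds plus 3 SD, cut at about 27% in these data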
APP transl inh: APP translation inhibition; inhibition, % at 2 µM; actives 0.82% (n = 190,000); SH-SY5Y APP 5'UTR-luciferase reporter, luminescence;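 active = inhibition above a set limit, derived from the sample mean plus 3 SD, cut at about 45% in these data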
KLF5 inh: suppresses KLF5 promoter-driven expression; DLD-1 KLF5 promoter-luciferase reporter, luminescence; actives 0.23% (n = 290,000); inhibition, % at 5 µM;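 active = inhibition above a per-plate limit of that plate's mean compound inhibition plus 3 SD, cut at about 60% in these data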;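 note: higher means less KLF5 promoter-driven luciferase light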
IEC-6 tox: IEC-6 cytotoxicity, counter-screen for KLF5 inhibitors; luminescence viability; inhibition, % at 5 µM; actives 0.78% (n = 290,000); in the data active = inhibition above about 22%
Numbers stand for hits; 0 = inactive; - = no result shown; ! = repeats disagree. This is a sample that favours compounds with a hit; in the whole collection about 1.8% have one here.

SMILES	Ba/F3 V617F tox	BaF3 tox	APP transl inh	KLF5 inh	IEC-6 tox
CCOc1ccc(NC(=O)C(C)Oc2ccccc2C(=O)Nc2cccc(Cl)c2Cl)cc1 (stereo unspecified)	0	0	0	0	0
N[C@@H](Cc1ccccc1)C(=O)N1CCC(C(=O)NCC(=O)NCC(=O)O)CC1	-	-	-	0	0
Cc1ccc(CN2CCN(/N=C/c3ccc(C(=O)O)cc3)CC2)c(C)c1	0	53	0	0	0
NS(=O)(=O)c1ccc(NC(=O)CSc2nc(Nc3ccccc3)nc(N3CCOCC3)n2)cc1	-	-	-	0	0
NC(=O)C1CCN(CC(=O)N2N=CCC2c2ccccc2)CC1 (stereo unspecified)	0	0	0	0	0
Cc1cc2ccccc2n2c(SCC(=O)Nc3ccc(S(=O)(=O)N4CCC(C)CC4)cc3)nnc12	0	0	0	0	0
O=C(Nc1ccc(Cl)cc1)/C(=C/c1ccc([N+](=O)[O-])cc1)c1nc2ccccc2s1	0	0	96	0	0
COc1ccc(OCc2cc(C(=O)O)c(C)o2)cc1	0	0	-	0	0
c1ccc(Cn2c(-c3ccccc3)c[n+]3c2SCCC3)cc1	73	63	-	0	0
CCCCSc1nnc(-c2ccc(NC(C)=O)cc2)n1C	0	0	0	0	0
O=C(Nc1cccc(Cl)c1)Nc1cccc(C(=O)O)c1	0	0	-	0	0
Cc1ccoc1C(=O)Nc1ccc2ccccc2c1	-	-	-	0	0
COc1ccc(OC)c(S(=O)(=O)ON2C(=O)c3ccccc3C2=O)c1	-	-	-	0	0
Cn1c(-c2ccccc2[N+](=O)[O-])[n+](C)c2ccccc21	57	58	-	0	0
COc1cc(CNCc2ccccc2Cl)ccc1OCC(=O)NC1CCCCC1	-	-	-	0	0
CC1CCC(C(C)C)C(OCC(O)C[N+]2(C)CCCCC2)C1 (stereo unspecified)	28	50	0	0	0
CCn1c(=O)c2sccc2n(Cc2cccc(C)c2)c1=O	-	-	-	0	0
COc1ccc(CN(C(=O)/C=C/C(=O)c2ccc(OC)cc2O)C(C(=O)NC2CCCCC2)c2ccncc2)cc1 (stereo unspecified)	0	0	0	0	0
Cc1nn(CC(=O)Nc2ccc3nc4n(c(=O)c3c2)CCCC4)c(C)c1[N+](=O)[O-]	-	-	-	0	0
CCCC(=O)OCCNc1cc(Sc2nccn2C)c2nonc2c1[N+](=O)[O-]	0	0	75	0	0
Cc1ccc(NC(=O)c2cc(N3C(=O)C=CC3=O)ccc2Cl)cc1C	0	0	45	0	0
C[N+]1(CC(=O)OC2CCCCCCCCCCC2)CCCC1	72.5	72.3	0	0	0
COCCN(CC(=O)NC1CCCCC1)C(=O)/C=C/C(=O)c1ccc(OC)cc1O	0	0	93.0	0	0
CCCn1c2c(c(=N)c3c1CCC3)CCCC2	64.9	65.2	0	0	0
COc1ccc(C(=O)/C=C/C(=O)N(Cc2ccc3c(c2)OCO3)C(C(=O)NC2CCCCC2)c2ccncc2)c(O)c1 (stereo unspecified)	0	0	0	0	0
SMILES	Ba/F3 V617F tox	BaF3 tox	APP transl inh	KLF5 inh	IEC-6 tox
COc1ccc(CCNC(=O)CCCc2ccccc2)cc1OC	-	-	-	0	0
CCS(=O)(=O)N1Cc2ccccc2CC1C(=O)Nc1cccc(C)c1 (stereo unspecified)	0	38	0	0	0
Cc1cccc(NC(=S)N/N=C/c2cccc(O)c2)c1C	78	51	-	0	0
COc1ccc(OC)c(CNC(=O)CCn2nc(C)c3c(C)n(-c4ccccc4)nc3c2=O)c1	-	-	-	0	0
CCNC(=O)CC1C(=O)N(CC)C(=S)N1NC(=O)c1ccccc1 (stereo unspecified)	0	0	-	0	0
O=C(c1ccccc1NS(=O)(=O)c1cccc2cccnc12)N1CCOCC1	0	0	0	0	0
COc1ccc(C(=O)/C=C/C(=O)N(CC(=O)NC2CCCCC2)Cc2cccs2)c(O)c1	0	0	77.4	0	0
COc1ccc(COc2cc(-c3cccc(OC)c3)nc3ccc(NC(=O)C(C)C)cc23)cc1	61	70	0	0	0
Cc1ccccc1C1c2[nH]c3ccccc3c2CCN1Cc1cccn1-c1ncccn1 (stereo unspecified)	0	32.0	-	0	0
CCN1CCN(CCCN(Cc2ccco2)C(=S)Nc2ccc(Cl)cc2)CC1	36	29	0	0	0
OC1(c2ccc(Cl)cc2)CCN(Cc2cn[nH]c2-c2ccccc2)CC1	0	0	-	0	0
Cc1nn(Cc2ccc(C(=O)Nc3nccs3)cc2)c(C)c1Cl	39	43	0	0	0
C=CCNC(=S)/N=c1/ccccn1CC	0	29	-	0	0
Cc1ccc(NC(=O)c2c(C(F)(F)F)nn(C)c2SCc2cccc(C(F)(F)F)c2)cc1C	43	48	-	0	0
CC1(C(=O)NNC(=O)c2ccc(=O)oc2)CC1Br (stereo unspecified)	0	28	-	0	0
Cc1ccc2c(CC(=O)Nc3nc(C)cs3)coc2c1	0	0	0	0	0
O=C(Nc1cccc(C(=O)O)c1)/C(=C\c1ccccc1)NC(=O)c1cccc2ccccc12	0	0	0	0	0
O=C(Nc1ccc(N2CCOCC2)c(Cl)c1)c1ccc([N+](=O)[O-])o1	0	0	95	0	0
C=CCn1c(SCC(=O)c2[nH]c(C)c(C(=O)OCC)c2C)nc2scc(-c3ccccc3)c2c1=O	0	0	0	0	0
Cc1nc2ccc(NC(=O)c3ccc(Cl)c(S(=O)(=O)N(C)c4ccccc4)c3)cc2s1	0	0	0	0	0
COc1cccc(/C=N/Nc2nc(Nc3ccccc3)nc(-n3nc(C)cc3C)n2)c1O	0	0	79	0	0
O=C(Nc1cnc2ccccc2c1)c1cccnc1	0	0	0	0	0
COc1cccc(/C=N/Nc2ncnc(Cl)c2N)c1O	0	0	78	0	0
CCc1ccc(/C=C/c2c[nH]c3ccccc23)[n+](CC)c1	94	79	0	0	0
NC(=O)c1ccc(N=Nc2c(-c3ccccc3)[nH]n(-c3ccccc3)c2=O)cc1	0	0	68.7	0	0
SMILES	Ba/F3 V617F tox	BaF3 tox	APP transl inh	KLF5 inh	IEC-6 tox
C=CC[n+]1c(-c2ccc(OC)cc2)csc1NNC(=O)Nc1ccccc1	0	0	0	0	0
Cc1ccc(NC(=O)c2cc(N3C(=O)C=CC3=O)ccc2N2CCOCC2)cc1	0	0	77	0	0
CC(=O)Nc1ccc(S(=O)(=O)N(CCO)Cc2ccccc2)cc1	0	0	0	0	0
CCc1noc(C)c1C(=O)N1CCC(CCC(=O)Nc2cccc(C)c2)CC1	-	-	-	0	0
O=C1CN(C(=O)Cn2ncc(Cl)c(Cl)c2=O)c2ccccc2N1	0	0	90	0	0
CCc1ccc(NC(=O)CSc2nc3ccccc3c(=O)n2CCCC(=O)NCCCN2CCOCC2)cc1	0	0	0	0	0
Cc1ccc(NC(=S)N(CCCN2CCN(C)CC2)Cc2cccs2)cc1C	36	29	0	0	0
c1ccc(C[n+]2cccc(-c3ccccc3)c2)cc1	65	64	0	0	0
Cc1cccc(N2CCN(S(=O)(=O)c3c(C)noc3/C=C/N(C)C)CC2)c1C	-	-	-	0	0
CN1/C(=C\C(=S)Nc2ccccc2)C(C)(C)c2ccccc21	43	46	0	0	0
CCN(CC)CCN1C(=O)c2cccc3cc(N)cc(c23)C1=O	82.2	70.1	-	0	0
CC(C)c1ccc(CNc2ccc3c(c2)ncn3C)cc1	-	-	-	0	0
CCc1ccc(Nc2cc(=O)n(C3CCCCC3)c(=O)[nH]2)cc1	0	0	0	0	0
c1ccc(-c2cn(-c3ccccc3)c3[n+]2CCCS3)cc1	68	63	-	0	0
O=C(c1ccccn1)N(Cc1ccco1)C1(C(=O)NC2CCCC2)CCCCC1	0	45	0	0	0
